Here are results for five molecules from PubChem BioAssay.

Active and inactive are the calls of the source. Unless noted, how the calls were made is not given here.

Experiment [1] is described as follows: anti-His antibody binders, primary screen, artefact control for SMM control protein annotation, biochemical, small-molecule microarray, 635 nm fluorescence (AID 1128).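 Further: score merges feature fluorescence with signal-to-noise for each printed compound spot.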 To be noted: anti-His Alexa647 antibody binding, higher = more signal.
The subject of experiment [2] is Human papillomavirus type 1a E7 protein (residues 1-88). Nature of the experiment: HPV1a E7 small-molecule binders, primary screen, biochemical, small-molecule microarray, residues 1-88, 635 nm (AID 1129). Particulars: small-molecule microarray binding, fluorescence 635 nm; higher = more signal.
The target of experiment [3] is Focal adhesion kinase 1 (Homo sapiens) (UniProt Q05397). Nature of the experiment: small-molecule microarray binders of FAK, primary screen, biochemical, 635/667 nm fluorescence, BSA, DTT (AID 1130).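 Further: composite of spot emission at 667 nm and signal to noise over triplicate slides.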 To be noted: PTK2 binding, 635 nm fluorescence, higher = more signal.
Experiment [4] has as its system Fibrinogen (Alexa647-labelled). The experiment is described as follows: fibrinogen binders on compound microarrays, profiling panel, artefact control for SMM control-protein annotation, biochemical, small-molecule microarray, 635/667 nm fluorescence (AID 1131).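 Further: z-score merges 667 nm fluorescence with per-spot signal-to-noise over triplicate slides.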 Particulars: fibrinogen-A647 binding fluorescence, higher = more signal.
In experiment [5] the target is Follistatin (Homo sapiens) (UniProt P19883). Nature of the experiment: follistatin binders on small-molecule microarrays, primary screen, biochemical, small-molecule microarray, 635/667 nm fluorescence (AID 1132). Particulars: FST binding, 635 nm fluorescence, higher = more signal.
The target of experiment [6] is Fibroblast growth factor 2 (Homo sapiens) (UniProt P09038). The experiment is described as follows: FGF2 binders on small-molecule microarrays, primary screen, biochemical, small-molecule microarray, 635/667 nm fluorescence (AID 1133). To be noted: small-molecule microarray binding, FGF2, fluorescence 635/667; higher = more signal.
Experiment [7] in a line: mitochondrial membrane potential change in A549 cells, profiling panel, cell-based, JC-1 fluorescence, basal, 24 h, 100 nL (AID 1138).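 Further: A549 lung adenocarcinoma cells under basal conditions with no added stimulus; test concentration not given here.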 To be noted: higher = more signal.
The subject of experiment [8] is Lefty1. Nature of the experiment: Lefty1 binders on small-molecule microarrays, primary screen, biochemical, small-molecule microarray, 635/667 nm fluorescence (AID 1139). To be noted: small-molecule microarray binding, fluorescence 635/667; higher = more signal.
Experiment [9] relates to wheat germ agglutinin (Triticum aestivum), Alexa647-labelled. The experiment is described as follows: wheat germ agglutinin binders on compound microarrays, profiling panel, artefact control for SMM control-protein annotation, biochemical, small-molecule microarray, 635/667 nm fluorescence (AID 1140).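 Further: score merges 667 nm feature emission with signal to noise over triplicate slides.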 To be noted: WGA-A647 binding, 635 nm fluorescence, higher = more signal.

Experiment [10] concerns the target Luciferin 4-monooxygenase (Photinus pyralis) (UniProt P08659). Nature of the experiment: firefly luciferase enzyme inhibitors, primary screen, biochemical, luminescence, purified enzyme, 2006 set (AID 1141).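 Further: cell-free assay with purified firefly luciferase at 100 ng per well in PBS; test concentration not given here.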 To be noted: SteadyGlo luminescence, 30 min, higher = more signal, called active from +8 up or from −8 down.
Experiment [11] relates to Wnt5a (protein binding on small-molecule microarray). Nature of the experiment: Wnt5a binders on small-molecule microarray, primary screen, biophysical, 635/667 nm fluorescence (AID 1142).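 Further: fluorescence read at 667 nm with signal to noise per printed feature.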 Particulars: 635 nm fluorescence, higher = more signal.
Experiment [12] is described as follows: cell viability in Huh7 cells, primary screen, cytotoxicity control for HCV replication inhibitor project, CellTiter-Glo luminescence, basal, 48 h (AID 1143).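 Further: Huh7 hepatoma cells carrying a hepatitis C replication reporter with no stimulus; test concentration not given here.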 Particulars: Huh7 HCV replicon, higher = more signal, called active from +8 up or from −8 down. (ATP-based viability assays read luminescence as a measure of living cells.)
Experiment [13] can be described thus: P. aeruginosa biofilm formation inhibitors, primary screen, PAO1 strain, BacTiter-Glo luminescence, LB-PBS (AID 1144). Particulars: 12 h, higher = more signal.
A short description of experiment [14]: CREB reporter modulators without forskolin, primary screen, cell-based, PC12, CRE-LacZ reporter, unstimulated (AID 1145). Particulars: no forskolin, luminescence, 4.5 h, higher = more signal, called active from +8 up or from −8 down.
Experiment [15] in a line: CREB reporter modulators under forskolin, primary screen, cell-based, PC12, CRE-LacZ reporter, forskolin-stimulated (AID 1146).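 Further: PC12 cells with 6xCRE LacZ reporter stimulated by forskolin 10 µM; beta-galactosidase reporter signal reflecting CREB driven transcription.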 To be noted: luminescence, 4.5 h, higher = more signal, called active from +8 up or from −8 down.
In experiment [16] the target is Streptavidin (Streptomyces avidinii) (UniProt P22629). The experiment is described as follows: streptavidin binders on small-molecule microarray, primary screen, artefact control for SMM compound annotation, biophysical, 635/667 nm fluorescence (AID 1147).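 Further: signal reflects streptavidin binding to arrayed compounds as a control protein.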 To be noted: streptavidin binding, higher = more signal.
A short description of experiment [17]: small-molecule binders of probe aInhba, primary screen, biochemical, small-molecule microarray, 635/667 nm fluorescence (AID 1148).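 Further: score merges 667nm spot fluorescence with signal-to-noise for antibody binding to printed compounds.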 To be noted: higher = more signal.
Experiment [18] has as its target Torsin-1A (Homo sapiens) (UniProt O14656). The experiment is described as follows: torsin A binders from cell lysate, primary screen, small-molecule microarray, wild-type, 635/667 nm (AID 1149). Particulars: COS7 hTOR1A-WT lysate, 635 nm fluorescence, higher = more signal.
Experiment [19] shares this target. The experiment is described as follows: small-molecule binders of mutant TOR1A in lysate, primary screen, cell lysate, small-molecule microarray, COS7 lysate, 635/667 nm fluorescence (AID 1150).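 Further: score pools 667 nm emission and signal to noise measuring lysate protein binding.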 To be noted: COS7 hTOR1A mutant lysate, 635 nm fluorescence, higher = more signal.
Experiment [20] concerns Sonic hedgehog protein (Shh). The experiment is described as follows: small-molecule binders of Shh protein, primary screen, biochemical, small-molecule microarray, 635/667 nm fluorescence (AID 1151).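 Further: Shh protein binding to compounds spotted on small-molecule microarray slides; score combines spot fluorescence intensity with signal-to-noise across triplicate slides.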 Particulars: small-molecule microarray binding, 635 nm fluorescence; higher = more signal.

Fibroblast growth factor 2 (Homo sapiens), sequence (P09038 whole entry, looked up): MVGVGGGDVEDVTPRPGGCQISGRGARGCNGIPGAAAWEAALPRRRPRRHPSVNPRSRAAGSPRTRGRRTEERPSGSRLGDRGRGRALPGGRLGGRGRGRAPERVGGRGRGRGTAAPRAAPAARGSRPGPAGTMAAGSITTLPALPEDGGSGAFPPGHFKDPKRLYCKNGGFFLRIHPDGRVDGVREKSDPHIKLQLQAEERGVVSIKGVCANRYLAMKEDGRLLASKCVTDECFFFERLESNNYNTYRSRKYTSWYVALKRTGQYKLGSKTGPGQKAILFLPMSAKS
Focal adhesion kinase 1 (Homo sapiens), sequence (Q05397 whole entry, looked up): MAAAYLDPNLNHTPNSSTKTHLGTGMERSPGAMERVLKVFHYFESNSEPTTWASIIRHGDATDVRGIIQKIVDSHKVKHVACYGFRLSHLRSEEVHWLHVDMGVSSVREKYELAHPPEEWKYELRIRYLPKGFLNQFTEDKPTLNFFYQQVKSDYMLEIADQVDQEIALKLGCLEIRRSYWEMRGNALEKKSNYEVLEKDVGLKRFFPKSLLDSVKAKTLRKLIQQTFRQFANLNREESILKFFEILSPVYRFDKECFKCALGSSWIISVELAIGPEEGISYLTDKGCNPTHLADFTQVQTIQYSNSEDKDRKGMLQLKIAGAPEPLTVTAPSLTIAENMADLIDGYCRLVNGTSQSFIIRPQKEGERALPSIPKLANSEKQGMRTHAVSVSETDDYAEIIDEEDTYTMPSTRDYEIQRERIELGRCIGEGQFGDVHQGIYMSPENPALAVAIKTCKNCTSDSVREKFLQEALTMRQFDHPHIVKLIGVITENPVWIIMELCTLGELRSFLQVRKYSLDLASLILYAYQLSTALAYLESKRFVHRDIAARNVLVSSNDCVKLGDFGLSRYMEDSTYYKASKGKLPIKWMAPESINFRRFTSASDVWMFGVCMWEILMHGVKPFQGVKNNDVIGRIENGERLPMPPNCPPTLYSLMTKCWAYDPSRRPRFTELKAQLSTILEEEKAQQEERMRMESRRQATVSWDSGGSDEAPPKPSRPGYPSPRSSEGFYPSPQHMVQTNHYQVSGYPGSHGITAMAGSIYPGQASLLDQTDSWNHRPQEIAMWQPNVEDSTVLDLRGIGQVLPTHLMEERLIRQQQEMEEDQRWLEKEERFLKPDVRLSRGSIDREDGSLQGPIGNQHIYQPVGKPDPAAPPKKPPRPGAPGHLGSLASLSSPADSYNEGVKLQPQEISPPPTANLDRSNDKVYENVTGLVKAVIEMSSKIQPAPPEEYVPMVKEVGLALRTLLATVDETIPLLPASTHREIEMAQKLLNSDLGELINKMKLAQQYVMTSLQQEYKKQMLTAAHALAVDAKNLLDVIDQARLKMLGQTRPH
Torsin-1A (Homo sapiens), sequence (O14656 whole entry, looked up): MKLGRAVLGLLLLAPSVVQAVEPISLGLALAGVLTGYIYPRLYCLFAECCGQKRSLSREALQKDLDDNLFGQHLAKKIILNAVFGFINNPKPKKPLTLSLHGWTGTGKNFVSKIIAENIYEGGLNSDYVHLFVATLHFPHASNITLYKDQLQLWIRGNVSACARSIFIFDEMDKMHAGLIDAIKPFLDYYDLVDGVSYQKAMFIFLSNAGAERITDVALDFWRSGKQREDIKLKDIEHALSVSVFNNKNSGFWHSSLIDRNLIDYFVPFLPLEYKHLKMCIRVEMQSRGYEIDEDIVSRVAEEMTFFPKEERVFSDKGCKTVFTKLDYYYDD
Streptavidin (Streptomyces avidinii), sequence (P22629 whole entry, looked up): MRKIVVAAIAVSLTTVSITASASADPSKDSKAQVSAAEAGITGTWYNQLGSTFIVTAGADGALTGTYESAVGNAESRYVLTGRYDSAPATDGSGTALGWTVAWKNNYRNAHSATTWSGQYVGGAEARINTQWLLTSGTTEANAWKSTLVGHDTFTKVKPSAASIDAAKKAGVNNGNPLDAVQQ
Luciferin 4-monooxygenase (Photinus pyralis), sequence (P08659 whole entry, looked up): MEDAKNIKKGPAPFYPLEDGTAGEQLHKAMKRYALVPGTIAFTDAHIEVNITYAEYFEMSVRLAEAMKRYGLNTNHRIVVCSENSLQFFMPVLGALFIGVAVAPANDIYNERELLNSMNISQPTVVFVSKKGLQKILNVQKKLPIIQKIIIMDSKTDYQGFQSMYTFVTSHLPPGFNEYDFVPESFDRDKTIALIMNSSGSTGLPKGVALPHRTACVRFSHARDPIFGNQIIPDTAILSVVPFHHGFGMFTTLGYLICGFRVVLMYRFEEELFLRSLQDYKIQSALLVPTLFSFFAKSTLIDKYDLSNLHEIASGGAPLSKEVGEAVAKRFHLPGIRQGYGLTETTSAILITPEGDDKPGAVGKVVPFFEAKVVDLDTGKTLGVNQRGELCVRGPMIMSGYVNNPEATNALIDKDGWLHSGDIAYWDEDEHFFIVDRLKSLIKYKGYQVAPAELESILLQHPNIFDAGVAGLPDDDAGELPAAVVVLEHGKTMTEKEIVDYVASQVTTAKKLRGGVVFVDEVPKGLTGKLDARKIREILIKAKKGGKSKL
Follistatin (Homo sapiens), sequence (P19883 whole entry, looked up): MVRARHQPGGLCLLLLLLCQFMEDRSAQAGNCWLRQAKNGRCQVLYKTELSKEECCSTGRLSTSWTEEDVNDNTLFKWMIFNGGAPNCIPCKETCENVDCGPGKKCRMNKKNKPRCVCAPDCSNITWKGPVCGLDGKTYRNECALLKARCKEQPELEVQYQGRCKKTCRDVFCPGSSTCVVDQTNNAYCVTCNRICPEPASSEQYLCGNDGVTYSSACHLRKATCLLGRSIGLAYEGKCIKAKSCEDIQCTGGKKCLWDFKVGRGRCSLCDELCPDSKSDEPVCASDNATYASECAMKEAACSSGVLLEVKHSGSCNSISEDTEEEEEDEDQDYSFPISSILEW

As for `O=C1c2ccccc2[C@@]2(Cc3ccccc3N(Cc3ccccc3)C2=O)[C@H](c2ccc(CO)cc2)N1Cc1ccccc1C(F)(F)F`, the composite z-score in experiment [1] was 1.88; in experiment [2], -0.911; in experiment [3], -0.676; in experiment [4], -2.02; in experiment [5], -0.368; in [6], -0.721. Moreover, the composite z-score in [8] is -1.04; in experiment [9], -0.749; in experiment [11], -0.373; in experiment [16] it was -0.896; in experiment [17] it was -0.128; in experiment [18], -0.916. Further, the composite z-score in experiment [19] is -0.0921; in experiment [20], -1.45. The z-score was 1.78 in [7]; -0.666 (inactive) in experiment [10]; 0.174 (inactive) in experiment [12]; 1.18 (inactive) in experiment [13]; -0.116 (inactive) in experiment [14]; 0.172 (inactive) in experiment [15].
For `CCCC[C@H]1OB(O)C[C@H]2C1=C(COc1ccccc1)C[C@H]1C(=O)N(Cc3ccccc3)C(=O)[C@H]12`, the composite z-score is 0.755 in experiment [1]; 0.692 in experiment [2]; 0.314 in experiment [3]; 0.817 in experiment [4]; 0.512 in experiment [5]; 0.291 in [6]. The composite z-score is 0.872 in [8]; 0.571 in [9]; -0.0155 in experiment [11]; 1.49 in experiment [16]; -0.0136 in experiment [17]; -0.518 in [18]. Besides, the composite z-score in experiment [19] is 0.106; in experiment [20], 1.76. For the same molecule, the z-score in experiment [7] was 0.742; in [10], 0.258 (inactive); in experiment [12], -1.72 (inactive); in experiment [13], -0.375 (inactive); in experiment [14] it was 1.13 (inactive); in experiment [15], -0.208 (inactive).
As for `Oc1ccc2cc[n+](Cc3cccc(OC(F)(F)F)c3)cc2c1`, the composite z-score in experiment [1] is 0.644; in [2], 0.0093; in [3] it was 0.295; in experiment [4] it was -0.0505; in experiment [5], 1.33; in [6] it was 1.51. For the same molecule, the composite z-score in [8] was 1.38; in experiment [9], -0.0259; in [11], 0.112; in experiment [16], 0.1; in experiment [17], -0.255; in experiment [18], 0.0193. Moreover, the composite z-score in [19] is -0.527; in experiment [20], 1.89. Besides, the z-score in experiment [7] was 0.579; in experiment [10], -0.256 (inactive); in [12] it was 0.202 (inactive); in experiment [13], -0.452 (inactive); in experiment [14], -0.0243 (inactive); in experiment [15], -0.668 (inactive).
Consider `CCOC(=O)N1C(c2ccc(OCCCO)cc2)=NC(C(=O)OC)N1C(=O)OCC` (stereo not given), for which the composite z-score was 0.369 in [1]; 1.2 in experiment [2]; 0.454 in experiment [3]; 0.864 in [4]; 1.31 in experiment [5]; 0.955 in [6]. In addition, the composite z-score in experiment [8] is 1.07; in experiment [9], 0.669; in [11] it was 0.506; in experiment [16] it was 0.829; in [17] it was 0.0614; in [18], 0.497. The composite z-score in experiment [19] was found to be 0.36; in experiment [20] it was 1.13. In addition, the z-score was -0.541 in experiment [7]; -1.45 (inactive) in experiment [10]; -2.41 (inactive) in experiment [12]; -1.33 (inactive) in experiment [13]; 0.139 (inactive) in experiment [14]; 0.666 (inactive) in experiment [15].
In the case of `C=CCN1C(=O)[C@@]2(O[C@@H](CCO)[C@H]([Si](C)(C)c3ccc(OC)cc3)[C@H]2C)c2cc(NC(C)=O)ccc21`, the composite z-score in experiment [1] came out at 1.48; in experiment [2] it was 1.21; in [3], 0.0016; in [4], 0.818; in experiment [5], 1.34; in experiment [6], 1.45. For the same molecule, the composite z-score in [8] is 1.22; in experiment [9], 0.948; in experiment [11], 0.303; in experiment [16] it was -0.0236; in experiment [17], 0.0982; in experiment [18], 0.31. In addition, the composite z-score in [19] turned out to be 0.364; in experiment [20] it was 1.85. Moreover, the z-score in experiment [7] was 0.921; in experiment [10], -0.301 (inactive); in experiment [12] it was -4.72 (inactive); in experiment [13], 0.445 (inactive); in experiment [14], 7.68 (inactive); in experiment [15], 0.766 (inactive).
